Assay results published in paper PMC7862700, “An all-to-all approach to the identification of sequence-specific readers for epigenetic DNA modifications on cytosine”.

Assays:
Assay in all cases: DAPPL (digital affinity profiling via proximity ligation, sequencing); 10 mM Tris-HCl pH 7.5, 50 mM NaCl, 1 mM DTT, 4% glycerol, room temperature, 30 min; GST-TFs on glutathione beads, 16-mer random dsDNA library, 0.1% formaldehyde crosslink after washing; high values mean tight binding
FEV = biological target: T1, FEV (Homo sapiens, UniProt Q99581 1-238); conditions: protein: recombinant; tags: N-terminal GST; dsDNA, one strand shown
T1 sequence: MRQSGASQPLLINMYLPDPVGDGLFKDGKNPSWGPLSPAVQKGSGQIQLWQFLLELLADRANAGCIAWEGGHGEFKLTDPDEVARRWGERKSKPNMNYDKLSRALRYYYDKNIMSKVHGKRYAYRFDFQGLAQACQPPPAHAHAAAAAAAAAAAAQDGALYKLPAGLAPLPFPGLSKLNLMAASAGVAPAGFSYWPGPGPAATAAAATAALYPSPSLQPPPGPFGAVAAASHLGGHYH
Outline: (§1)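 A tag-only sample was pooled with DNA-barcoded human transcription factors that had been expressed in yeast as GST fusions and captured on glutathione beads. The pools were incubated for 30 min at room temperature with 200 nmole of a random double-stranded 16-mer DNA library in Tris/NaCl/DTT/glycerol buffer, then washed, crosslinked with 0.1% formaldehyde, proximity-ligated (BsaI/T4 ligase, 1 h, 37 °C), PCR-amplified and sequenced on an Illumina NextSeq500. Binding signal is each hexamer's read frequency for a factor divided by its frequency for the tag-only sample.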

ETV5 = ETV5 (Homo sapiens, UniProt P41161 1-510); conditions: protein: recombinant; tags: N-terminal GST; dsDNA, one strand shown
Sequence of ETV5 (P41161 whole entry): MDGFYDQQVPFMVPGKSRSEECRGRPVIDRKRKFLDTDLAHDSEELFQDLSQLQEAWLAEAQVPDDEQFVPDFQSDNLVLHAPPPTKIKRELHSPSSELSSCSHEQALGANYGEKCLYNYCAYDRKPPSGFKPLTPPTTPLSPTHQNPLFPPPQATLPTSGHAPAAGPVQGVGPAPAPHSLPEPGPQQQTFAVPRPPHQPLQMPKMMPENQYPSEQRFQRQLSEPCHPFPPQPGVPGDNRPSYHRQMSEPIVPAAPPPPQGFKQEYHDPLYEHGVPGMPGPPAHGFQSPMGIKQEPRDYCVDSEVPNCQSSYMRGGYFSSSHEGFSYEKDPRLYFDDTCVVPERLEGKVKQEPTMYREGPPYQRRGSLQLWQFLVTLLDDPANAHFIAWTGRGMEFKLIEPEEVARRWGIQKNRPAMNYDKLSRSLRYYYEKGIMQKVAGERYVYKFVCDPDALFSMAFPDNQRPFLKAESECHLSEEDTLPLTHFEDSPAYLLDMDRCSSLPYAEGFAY
Outline: as §1

HSF1 = HSF1 (Homo sapiens, UniProt Q00613 1-529); conditions: protein: recombinant; tags: N-terminal GST; chain copies: 3; dsDNA, one strand shown
Sequence of HSF1 (Q00613 whole entry): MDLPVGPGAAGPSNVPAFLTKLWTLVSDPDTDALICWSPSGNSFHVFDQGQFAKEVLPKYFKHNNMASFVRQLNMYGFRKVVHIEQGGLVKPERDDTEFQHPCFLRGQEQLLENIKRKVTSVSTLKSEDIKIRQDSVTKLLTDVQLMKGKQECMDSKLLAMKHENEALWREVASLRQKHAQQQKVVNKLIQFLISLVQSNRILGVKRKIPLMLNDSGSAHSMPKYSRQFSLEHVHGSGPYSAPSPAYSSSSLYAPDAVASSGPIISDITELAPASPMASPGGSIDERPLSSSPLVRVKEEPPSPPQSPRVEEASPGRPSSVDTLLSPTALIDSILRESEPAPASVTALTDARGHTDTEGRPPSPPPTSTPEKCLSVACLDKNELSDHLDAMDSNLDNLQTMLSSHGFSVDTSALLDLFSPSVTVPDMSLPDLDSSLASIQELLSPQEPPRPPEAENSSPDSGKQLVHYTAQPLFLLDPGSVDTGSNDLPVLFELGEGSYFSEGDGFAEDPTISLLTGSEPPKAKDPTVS
Outline: as §1

SPIC = biological target: T2, SPIC (Homo sapiens, UniProt Q8N5J4 1-248); conditions: protein: recombinant; tags: N-terminal GST; dsDNA, one strand shown
T2 sequence: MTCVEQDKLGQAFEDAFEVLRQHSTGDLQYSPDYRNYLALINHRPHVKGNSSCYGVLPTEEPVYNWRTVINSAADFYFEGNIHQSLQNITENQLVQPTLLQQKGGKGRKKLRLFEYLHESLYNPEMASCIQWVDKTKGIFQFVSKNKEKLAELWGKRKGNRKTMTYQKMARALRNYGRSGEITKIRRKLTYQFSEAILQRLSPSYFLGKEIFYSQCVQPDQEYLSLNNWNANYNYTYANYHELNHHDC
Outline: as §1

ELF4 = ELF4 (Homo sapiens, UniProt Q99607 1-663); conditions: protein: recombinant; tags: N-terminal GST; dsDNA, one strand shown
Sequence of ELF4 (Q99607 whole entry): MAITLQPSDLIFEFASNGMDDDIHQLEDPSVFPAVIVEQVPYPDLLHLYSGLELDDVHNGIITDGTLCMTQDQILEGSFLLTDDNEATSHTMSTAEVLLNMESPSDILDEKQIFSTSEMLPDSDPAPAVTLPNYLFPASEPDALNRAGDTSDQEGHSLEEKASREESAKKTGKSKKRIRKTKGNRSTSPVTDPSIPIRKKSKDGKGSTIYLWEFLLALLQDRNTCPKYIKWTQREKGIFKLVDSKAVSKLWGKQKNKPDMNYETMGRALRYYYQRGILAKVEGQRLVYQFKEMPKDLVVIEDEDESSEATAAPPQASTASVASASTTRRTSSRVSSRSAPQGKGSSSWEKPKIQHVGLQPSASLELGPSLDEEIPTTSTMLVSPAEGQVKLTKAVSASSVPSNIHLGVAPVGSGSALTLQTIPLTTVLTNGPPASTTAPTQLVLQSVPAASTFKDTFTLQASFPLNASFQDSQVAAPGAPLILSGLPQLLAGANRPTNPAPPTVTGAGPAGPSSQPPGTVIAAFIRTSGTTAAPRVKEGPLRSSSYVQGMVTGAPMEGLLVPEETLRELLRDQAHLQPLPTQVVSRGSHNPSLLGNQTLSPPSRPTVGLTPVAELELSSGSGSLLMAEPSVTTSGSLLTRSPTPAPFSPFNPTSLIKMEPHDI
Outline: as §1

ELK4 = biological target: T3, ELK4 (Homo sapiens, UniProt P28324-2 1-405); conditions: protein: recombinant; tags: N-terminal GST; dsDNA, one strand shown
T3 sequence: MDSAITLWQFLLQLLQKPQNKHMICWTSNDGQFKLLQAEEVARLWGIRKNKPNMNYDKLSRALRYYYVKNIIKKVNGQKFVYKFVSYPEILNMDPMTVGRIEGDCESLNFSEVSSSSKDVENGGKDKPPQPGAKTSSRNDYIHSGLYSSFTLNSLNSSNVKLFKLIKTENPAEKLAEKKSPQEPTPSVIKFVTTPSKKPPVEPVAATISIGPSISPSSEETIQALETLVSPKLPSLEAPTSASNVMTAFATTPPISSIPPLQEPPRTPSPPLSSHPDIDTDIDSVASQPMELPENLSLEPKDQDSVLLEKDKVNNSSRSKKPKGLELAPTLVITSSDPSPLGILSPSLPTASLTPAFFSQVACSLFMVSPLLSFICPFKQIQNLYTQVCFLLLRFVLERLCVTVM
Outline: as §1

ETV2 = biological target: T4, ETV2 (Homo sapiens, UniProt O00321 1-342); conditions: protein: recombinant; tags: N-terminal GST; dsDNA, one strand shown
T4 sequence: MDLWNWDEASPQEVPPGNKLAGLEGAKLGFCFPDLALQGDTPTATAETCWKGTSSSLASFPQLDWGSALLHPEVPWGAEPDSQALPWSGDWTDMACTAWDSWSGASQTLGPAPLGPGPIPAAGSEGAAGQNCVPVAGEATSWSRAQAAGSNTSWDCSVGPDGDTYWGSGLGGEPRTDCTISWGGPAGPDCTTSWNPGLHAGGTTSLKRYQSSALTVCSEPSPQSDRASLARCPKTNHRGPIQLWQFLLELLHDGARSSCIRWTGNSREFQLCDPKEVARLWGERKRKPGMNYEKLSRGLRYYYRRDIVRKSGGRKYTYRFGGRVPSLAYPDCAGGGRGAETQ
Outline: as §1

ELF3 = biological target: T5, ELF3 (Homo sapiens, UniProt P78545 1-371); conditions: protein: recombinant; tags: N-terminal GST; dsDNA, one strand shown
T5 sequence: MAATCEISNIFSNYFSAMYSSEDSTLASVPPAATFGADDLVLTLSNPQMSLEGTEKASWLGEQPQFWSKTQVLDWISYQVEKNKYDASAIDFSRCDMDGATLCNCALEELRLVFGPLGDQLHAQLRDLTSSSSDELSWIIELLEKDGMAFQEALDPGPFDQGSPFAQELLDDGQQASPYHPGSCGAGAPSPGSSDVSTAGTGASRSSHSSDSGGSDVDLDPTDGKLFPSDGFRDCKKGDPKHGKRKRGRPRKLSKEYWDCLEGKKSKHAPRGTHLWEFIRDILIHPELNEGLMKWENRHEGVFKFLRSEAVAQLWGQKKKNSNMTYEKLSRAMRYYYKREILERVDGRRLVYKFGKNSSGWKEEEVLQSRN
Outline: as §1

CRX = CRX (Homo sapiens, UniProt O43186 1-299); conditions: protein: recombinant; tags: N-terminal GST; dsDNA, one strand shown
Sequence of CRX (O43186 whole entry): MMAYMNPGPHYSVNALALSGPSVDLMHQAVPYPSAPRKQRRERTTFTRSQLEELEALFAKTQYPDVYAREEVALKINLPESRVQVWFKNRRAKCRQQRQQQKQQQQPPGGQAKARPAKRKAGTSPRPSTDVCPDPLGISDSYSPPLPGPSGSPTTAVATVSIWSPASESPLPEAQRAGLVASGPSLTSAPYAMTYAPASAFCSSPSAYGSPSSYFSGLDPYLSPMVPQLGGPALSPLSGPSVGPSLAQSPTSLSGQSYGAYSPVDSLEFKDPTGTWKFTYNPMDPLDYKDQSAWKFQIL
Outline: as §1

ETV1 = ETV1 (Homo sapiens, UniProt P50549 1-477); conditions: protein: recombinant; tags: N-terminal GST; dsDNA, one strand shown
Sequence of ETV1 (P50549 whole entry): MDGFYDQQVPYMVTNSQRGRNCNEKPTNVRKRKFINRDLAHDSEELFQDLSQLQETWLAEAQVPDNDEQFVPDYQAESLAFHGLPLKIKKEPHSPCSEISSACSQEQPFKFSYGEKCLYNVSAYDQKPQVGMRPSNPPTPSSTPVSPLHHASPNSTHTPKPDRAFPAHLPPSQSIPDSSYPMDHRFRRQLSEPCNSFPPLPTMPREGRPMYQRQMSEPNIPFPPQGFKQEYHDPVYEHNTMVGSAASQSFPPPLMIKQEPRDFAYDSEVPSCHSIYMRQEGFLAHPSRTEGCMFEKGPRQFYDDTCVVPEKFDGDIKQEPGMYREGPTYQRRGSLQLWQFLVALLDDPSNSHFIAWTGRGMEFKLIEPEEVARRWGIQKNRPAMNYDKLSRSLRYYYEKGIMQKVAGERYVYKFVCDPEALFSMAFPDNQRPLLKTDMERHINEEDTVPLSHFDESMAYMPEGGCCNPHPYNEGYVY
Outline: as §1

CGATTT
binding signal (FEV): 1.22 fold enrichment (6-mer frequency, TF over GST control)
binding signal (ETV5): 1.23 fold enrichment (6-mer frequency, TF over GST control)
binding signal (HSF1): 1.38 fold enrichment (6-mer frequency, TF over GST control)
binding signal (SPIC): 1.22 fold enrichment (6-mer frequency, TF over GST control)
binding signal (ELF4): 1.19 fold enrichment (6-mer frequency, TF over GST control)
binding signal (ELK4): 1.14 fold enrichment (6-mer frequency, TF over GST control)
binding signal (ETV2): 1.13 fold enrichment (6-mer frequency, TF over GST control)
binding signal (ELF3): 1.23 fold enrichment (6-mer frequency, TF over GST control)
binding signal (CRX): 1.58 fold enrichment (6-mer frequency, TF over GST control)
binding signal (ETV1): 1.17 fold enrichment (6-mer frequency, TF over GST control)
